Experiment [1] is described as follows: inhibitors of TNFa-induced NFkB p65 translocation, primary screen, imaging, HUVEC, MLSMR starter and 10KST1 sets (AID 438;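 active = inhibition above 20% together with a positive visual image hit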;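 also: compound added about 3h40 before a 20 min TNFalpha stimulation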;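 as to inhibition: signal is the nuclear over cytoplasmic p65 intensity ratio per well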). The settings on record: HUVEC TNFa-induced p65 nuclear translocation; cell count: measured here: nuclei count (cytotoxicity indicator), at 2.08 µM; inhibition: at 2 µM, stronger effect = higher value, 0% TNFa-plus-vehicle, 100% no-TNFa wells.
Experiment [2] can be described thus: reduction of polyQ htt aggregates in cells – imaging, exon1htt(103Q)mCFP cells, high-content imaging, primary screen (AID 483;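 active = visual image review flags a hit and inhibition of aggregation exceeds 20%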;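 also: compound exposure lasted 3 days before fixation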;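 as to nuclei count: percent of the per-plate median nuclei count of sample wells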). As to conditions: exon1htt(103Q)mCFP cell line, aggregate imaging, at 2 µM; inhibition of aggregation: stronger effect = higher value; nuclei count: measured here: cell count, toxicity.
Experiment [3] in a line: endothelial E-selectin expression blockers – imaging, HUVEC, immunofluorescence, MLSMR starter and 10KST1 sets, primary screen (AID 487;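 active = visually confirmed hit in the image check and inhibition above 20%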;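 as to inhibition: signal is fraction of cell area covered by stained E-selectin grains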;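 as to nuclei count: 100% = median nuclei count of all wells on the same plate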). As to conditions: HUVEC TNFalpha-induced E-selectin immunofluorescence imaging, at 2 µM; inhibition: stronger effect = higher value; nuclei count: measured here: cell number, toxicity.
The target in experiment [4] is Voltage-gated potassium channel subunit beta-2 (Rattus norvegicus) (UniProt P62483). Description: inhibitors of rat Kvbeta2 reductase activity – biochemical, NADPH fluorescence, primary screen (AID 622;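 active = fluorescence slope higher than the sample average by over 3 SD, cut at about -0.22 in these data, passing the limit was not always enough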;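 also: slope of raw intensity against log time taken from 70 to 1610 s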). As to conditions: recombinant KvBeta, 4-cyanobenzaldehyde reduction, at 10 µM, stronger effect = higher value.
Chain of Voltage-gated potassium channel subunit beta-2 (Rattus norvegicus) (P62483 whole entry, looked up): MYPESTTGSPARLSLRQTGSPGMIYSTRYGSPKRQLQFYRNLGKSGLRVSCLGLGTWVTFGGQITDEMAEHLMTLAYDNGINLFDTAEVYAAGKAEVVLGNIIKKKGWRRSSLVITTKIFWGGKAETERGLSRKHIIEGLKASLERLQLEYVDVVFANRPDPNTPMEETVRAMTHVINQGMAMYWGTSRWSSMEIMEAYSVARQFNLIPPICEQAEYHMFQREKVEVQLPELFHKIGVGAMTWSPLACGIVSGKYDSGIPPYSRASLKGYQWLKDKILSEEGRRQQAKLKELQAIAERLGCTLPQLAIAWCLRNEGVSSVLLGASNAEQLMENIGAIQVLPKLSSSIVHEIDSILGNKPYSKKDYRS
Experiment [5] shares this target. Description: enhancers of rat Kvbeta2 NADPH turnover – biochemical, NADPH fluorescence, primary screen (AID 623;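 active = NADPH fluorescence slope more negative than the mean of all samples by about 3 SD, 99.7% confidence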;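 also: fluorescence intensity change per second fitted from 20 to 320 s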). The settings on record: Recombinant KvBeta, NADPH fluorescence decrease slope, 10 min; at 10 µM; stronger effect = lower value.
Experiment [6] addresses Alpha-2C adrenergic receptor (Homo sapiens) (UniProt P18825). Description: compounds altering alpha2C-coupled GIRK flux – cell-based, HEK293 alpha2C/GIRK1/2, thallium flux, primary screen (AID 624;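 active = fluorescence slope after compound addition differing from the mean of all screened samples at 99.7% confidence, in either direction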;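 also: slope of fluorescence ratio to pre-addition baseline per second over 15 to 24 s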). The settings on record: thallium flux BTC fluorescence, at 10 µM, actives lie on both sides.
Experiment [7] is described as follows: blockers of RIG-like receptor reporter activation – cell-based, Sendai virus stimulus, luciferase, 10K MLSCN set, TLR/RLR signaling modifier project, primary screen (AID 602276).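 Also: firefly luciferase from ISG56 promoter only with Renilla not read in this screen; 0% = Sendai virus plus DMSO and 100% = medium plus DMSO without virus.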 As to conditions: HEK293 RL24 IRF3 luciferase reporter, at 10 µM, stronger effect = higher value. On the technique in general: A reporter such as luciferase makes a cellular process visible.
The nature of experiment [8]: TLR3 IRF3 reporter activation blockers – cell-based, poly I:C stimulus, luciferase, 10K MLSCN set, primary screen (AID 602277;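 active = inhibition of the reporter signal at or above 50%; inactive = inhibition below 50%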). As to conditions: HEK293-TLR3 RL24 IRF3 luciferase reporter, at 10 µM, stronger effect = higher value.

Each structure is given as a SMILES string. Active and inactive are the calls of the source.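 The calls were made as follows, unless noted: active = inhibition at or above 50% at 10 µM; inactive = inhibition below 50%.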

Chain of Alpha-2C adrenergic receptor (Homo sapiens) (P18825 whole entry, looked up): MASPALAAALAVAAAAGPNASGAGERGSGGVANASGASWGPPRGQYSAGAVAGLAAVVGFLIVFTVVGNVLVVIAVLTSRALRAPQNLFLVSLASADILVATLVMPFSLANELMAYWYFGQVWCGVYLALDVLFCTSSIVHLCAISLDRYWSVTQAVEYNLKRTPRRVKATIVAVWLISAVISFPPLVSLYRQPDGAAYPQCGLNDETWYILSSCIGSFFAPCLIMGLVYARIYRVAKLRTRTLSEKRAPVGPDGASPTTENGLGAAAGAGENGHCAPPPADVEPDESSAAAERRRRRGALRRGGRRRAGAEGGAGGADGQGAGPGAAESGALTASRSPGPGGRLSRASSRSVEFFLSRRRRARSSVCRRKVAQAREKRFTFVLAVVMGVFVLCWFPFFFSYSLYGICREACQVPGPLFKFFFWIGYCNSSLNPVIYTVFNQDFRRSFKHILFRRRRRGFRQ

Usually inhibition stands for the relative decrease from the control value, in per cent. Consider `CCN(CC)c1nc2nonc2nc1N(CC)CC`, for which, in experiment [1], the cell count is 314. Moreover, the inhibition is -11.8% (inactive) in experiment [1], -12.1% (inactive) in experiment [3], 14.3% (inactive) in experiment [7] and 21.8% (inactive) in experiment [8]. Besides, in experiment [2], the inhibition of aggregation was -1.5% (inactive). The nuclei count was 100% in experiment [2] and 94.7% in experiment [3]. The fluorescence slope in experiment [4] was -0.446 (inactive). Further, the NADPH fluorescence slope in experiment [5] is -5.6e-05 (inactive). The slope in experiment [6] was 0.00553 (inactive).

Turning to `Cc1nc2cc(Cl)ccc2n1CCO`, the cell count in experiment [1] was 404. Further, the inhibition in experiment [1] is 6.1% (inactive); in experiment [3] it was 15.4% (inactive); in experiment [7] it was 17% (inactive); in experiment [8], 21.6% (inactive). The inhibition of aggregation in experiment [2] is -6.3% (inactive). Also, the nuclei count came out at 104% in experiment [2] and 115% in experiment [3]. The fluorescence slope in experiment [4] is -0.565 (inactive). Also, the NADPH fluorescence slope in experiment [5] is -1.6e-05 (inactive). The slope in experiment [6] is 0.00492 (inactive).

As to `COc1ccc(-c2nn3c(-c4cccc(C)c4)nnc3s2)cc1OC`, the cell count in experiment [1] was found to be 525. The inhibition in experiment [1] was 10.3% (inactive); in experiment [3] it was -9.3% (inactive); in experiment [7], -18.2% (inactive); in experiment [8], -17.1% (inactive). In experiment [2], the inhibition of aggregation is -9.4% (inactive). Also, the nuclei count in experiment [2] was found to be 100%; in experiment [3] it was 114%. Moreover, the fluorescence slope in experiment [4] was -0.419 (inactive). Moreover, the NADPH fluorescence slope in experiment [5] is 1.9e-05 (inactive). In experiment [6], the slope was 0.00514 (inactive).

On to `Cc1ccc(-c2nn(-c3ccccc3)cc2CN(Cc2ccccc2)C(=O)CCC(=O)O)o1`, for which the cell count in experiment [1] amounted to 329. The inhibition in experiment [1] was 7.1% (inactive); in experiment [3], -66.8% (inactive); in experiment [7], 12.8% (inactive); in experiment [8], 19.6% (inactive). In addition, the inhibition of aggregation in experiment [2] was -24.5% (inactive). Besides, the nuclei count in experiment [2] was 107%; in experiment [3], 120%. In experiment [4], the fluorescence slope is -0.429 (inactive). Besides, the NADPH fluorescence slope in experiment [5] is -2.6e-05 (inactive). The slope in experiment [6] was 0.00807 (inactive).

For the compound `CCc1nnc(NC(=O)NCN2C(=O)C3C4C=CC(C4)C3C2=O)s1` (stereo not drawn), the cell count in experiment [1] came out at 303. Also, the inhibition is 4.3% (inactive) in experiment [1], -28.4% (inactive) in experiment [3], 7.26% (inactive) in experiment [7] and 12.4% (inactive) in experiment [8]. In addition, the inhibition of aggregation in experiment [2] is 3.2% (inactive). Also, the nuclei count in experiment [2] is 92.9%; in experiment [3], 96.4%. In experiment [4], the fluorescence slope was -0.458 (inactive). Also, the NADPH fluorescence slope in experiment [5] is -0.000309 (inactive). Further, the slope in experiment [6] is 0.00673 (inactive).

As to `CCSc1nnc(-c2cccs2)o1`, in experiment [1], the cell count turned out to be 413. Also, the inhibition is -4.5% (inactive) in experiment [1], 21.6% (inactive) in experiment [3], -21.5% (inactive) in experiment [7] and -57.7% (inactive) in experiment [8]. The inhibition of aggregation in experiment [2] is -4.3% (inactive). The nuclei count in experiment [2] is 110%; in experiment [3], 111%. Also, in experiment [4], the fluorescence slope was -0.369 (inactive). In addition, in experiment [5], the NADPH fluorescence slope was -4.4e-05 (inactive). In addition, the slope in experiment [6] is 0.00573 (inactive).

Turning to `C=CCn1c(SCC(=O)Nc2ccccc2OC)nnc1-c1ccco1`, in experiment [1], the cell count stood at 736. Further, the inhibition is 11% (inactive) in experiment [1], 0.9% (inactive) in experiment [3], 20.4% (inactive) in experiment [7] and 22.4% (inactive) in experiment [8]. In addition, the inhibition of aggregation in experiment [2] was 1.8% (inactive). Besides, the nuclei count in experiment [2] amounted to 105%; in experiment [3], 120%. In experiment [4], the fluorescence slope was -0.494 (inactive). Also, the NADPH fluorescence slope in experiment [5] was -5.8e-05 (inactive). The slope in experiment [6] was 0.00624 (inactive).

In the case of `O=C(NCCCN1CCCC1=O)c1ccc2c(=O)n(Cc3ccco3)c(=S)[nH]c2c1`, the cell count in experiment [1] was determined as 653. The inhibition in experiment [1] is -16.6% (inactive); in experiment [3], -69.5% (inactive); in experiment [7], 0.725% (inactive); in experiment [8], -15.6% (inactive). In addition, in experiment [2], the inhibition of aggregation is -35.1% (inactive). Besides, the results for the nuclei count in experiment [2] and in experiment [3] were 74% and 101%, respectively. The fluorescence slope in experiment [4] is -0.572 (inactive). Moreover, the NADPH fluorescence slope in experiment [5] is 2.7e-05 (inactive). Further, the slope in experiment [6] is 0.00624 (inactive).

(Values after PubChem BioAssay.)
